Assay outcomes as filed in PubChem BioAssay.
FBA Mtb inh = inhibitors of M. tuberculosis fructose-bisphosphate aldolase. P9WQA3. purified M. tuberculosis FBA, fluorescence read-out. inhibition, % at 1 µM. actives 2.3% (n = 360,000);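 also: 0% = vehicle and 100% = reference inhibitor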
PrPC surface inh = inhibitors of human cell surface prion protein PrPC; inhibition, % at 13.8 µM; TR-FRET read-out; actives 0.43% (n = 370,000); AID 720596; P04156; in the data active = inhibition above about 24%; also: 0% = median of the test wells and 100% = reference compound wells
GDH-TPI counter-1 = GDH-TPI coupled enzyme inhibition counter-screen; GDH-TPI coupled enzyme counterscreen, NADH absorbance; inhibition, % at 4.8 µM; actives 1.2% (n = 360,000); AID 588335; in the data active = inhibition above about 30%;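 also: 0% = DMSO wells and 100% = wells lacking the enzyme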
BJeLR viability = BJeLR cell viability loss. BJeLR (HRASV12) viability, CellTiter-Glo ATP luminescence, 48 h. inhibition, % (no concentration beside the values). actives 0.17% (n = 300,000); in the data active = inhibition above about 50%
RecA splice inh = Mtb RecA intein splicing inhibition. P9WHJ3. cell-free RecA intein splicing, fluorescence. inhibition, % (test concentration not listed). actives 0.75% (n = 290,000); in the data active = inhibition above about 30%;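 also: 0% = vehicle wells and 100% = reference inhibitor control wells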
Mtb FBA inh conf = Mtb FBA inhibition, confirmed | shares compounds with FBA Mtb inh | purified M. tuberculosis FBA, fluorescence read-out | inhibition, % at 1 µM | actives 78% (n = 5,600);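 also: 0% = vehicle wells and 100% = reference inhibitor wells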
GDH-TPI counter-2 = inhibits GDH-TPI coupling enzymes, flagging Mtb FBA hits; shares compounds with FBA Mtb inh; GDH-TPI coupled enzyme counterscreen, fluorescence; inhibition, % at 1 µM; actives 81% (n = 5,600); in the data active = inhibition above about 10%
Active calls of the source: *; · = no result shown; + = active, no number. Hits are enriched below; roughly 4.2% of the tested compounds scored in any of these assays. Rule as the data show it, unless noted: active = inhibition above about 27%; inactive = the rest.

SMILES	FBA Mtb inh	PrPC surface inh	GDH-TPI counter-1	BJeLR viability	RecA splice inh	Mtb FBA inh conf	GDH-TPI counter-2
Fc1ccc(-c2cc(-c3nnc4sc(-c5ccco5)nn34)[nH]n2)cc1	·	8	·	·	·	·	·
CC(C)[C@H](NC(=O)OC(C)(C)C)C(=O)N1CCC(Oc2cccnc2)CC1	·	0	·	·	·	·	·
CCC[C@H]1[C@@H](NC(=O)C2CCCCC2)CC[C@@]23CCCN2C(=O)CCC[C@@H]13	·	-5	·	·	·	·	·
COc1ccc(CC(=O)NCc2ccccc2)cc1	-1	11	-6	28	1	·	·
CN(C)S(=O)(=O)c1cccc(C(=O)N/N=C\c2cccc(C#N)c2)c1	·	-5	·	·	·	·	·
COC(=O)c1cnn(-c2ccc(Cl)cc2)c1/C=N/NC(N)=S	45*	-25	18	-11	1	67*	35*
Cc1ccc(-c2nc3c(=O)n(C)c4ccccc4c3o2)cc1	35*	0	8	-10	1	2	-2
CCOC(=O)CNC(=O)c1ccccc1	-2	-5	5	11	-3	·	·
COc1ccc(-c2ccc(C(=O)NCCN(C)C)c3occc23)c(C)c1	33*	0	6	·	·	33*	25*
COC(=O)c1ccc(-c2nc3ccc(C)cc3o2)cc1	32*	-6	10	22	·	147*	124*
COC(=O)[C@]12C[C@H](CC(=O)N3CCCCC3)C(=O)N(Cc3ccccc3)C1=C[C@H](COCc1ccccc1)O[C@@H]2C	·	14	·	·	·	·	·
COc1ccc(C(C#N)c2cnccn2)cc1OC (stereo unspecified)	6	-6	14	2	0	·	·
COP(=O)(OC)C(Cc1ccccc1)NC(=O)CNC(=O)OCc1ccccc1 (stereo unspecified)	·	2	·	·	·	·	·
CCOC(=O)[C@]12CCCC=C1N(CCCOC)C(=O)[C@@H]2CC(=O)N1CCCCC1	·	-9	·	·	·	·	·
S=c1[nH]nc(-c2cccs2)n1Cc1ccccc1	28*	-9	-1	4	1	86*	59*
CN(C)C(=O)c1cc(C(=O)c2ccc(F)cc2F)c[nH]1	1	-2	3	10	-1	·	·
Cc1c(OCC(=O)N(C)C)ccc2c3c(c(=O)oc12)CCCCC3	88*	-4	16	0	-2	1	-4
O=C(CSc1nc2ccccc2[nH]1)NN=Cc1c(F)cccc1Cl	·	4	·	·	·	·	·
Cc1c(C(=O)C(=O)N2CCN(C)CC2)c2ccccc2n1C	-2	-4	24	-7	3	·	·
Cc1ccc2nc(-c3ccc(NC(=S)NCC(C)(C)CN(C)C)cc3)sc2c1	77*	0	2	·	·	69*	53*
CCOc1ccc2oc(C(=O)NCC(C)(C)CN(C)C)c(C)c2c1	44*	-1	12	12	0	116*	86*
Brc1c(CSc2nncn2-c2ccccc2)nc2ncccn12	83*	-3	19	-6	-1	103*	75*
CCOC(=O)C1CCN(c2nc3cc(OC)ccc3cc2C#N)CC1	24	-6	4	2	-3	·	·
CCCn1c(SCC(=O)Nc2c(C)cccc2CC)nnc1C(C)C	39*	0	4	-2	0	118*	111*
CCN(CC)c1ccc(-c2nn3c(-c4ccccc4OC)nnc3s2)cc1	31*	·	24	23	9	52*	31*
SMILES	FBA Mtb inh	PrPC surface inh	GDH-TPI counter-1	BJeLR viability	RecA splice inh	Mtb FBA inh conf	GDH-TPI counter-2
COc1cc(C(=O)NCCCNc2nc3c(C)cc(C)cc3cc2C#N)cc(OC)c1OC	15	7	-4	1	-12	·	·
CCCc1cc(=O)oc2cc(C)cc(OCC(=O)NCCCN3CCOCC3)c12	73*	-6	7	4	-2	25	30*
COc1ccc(OC)c(/C=N/NC(=O)c2[nH]nc3c2CCc2ccccc2-3)c1	45*	8	15	-3	0	+	+
COC(c1ccccc1)c1nnc(CCC(=O)N(C)CCCC2CCCC2)o1 (stereo unspecified)	28*	1	3	0	3	123*	100*
Cc1ccc(NC(=O)c2ccc([N+](=O)[O-])o2)c(C)c1	2	0	4	2	-13	·	·
C/C(=N\Nc1nc2ccccc2s1)c1ccc(Br)s1	1	-4	1	14	-2	·	·
CCCNC(=O)C1(CC2CC(c3ccccc3)=NO2)CCN(C(=O)c2cc(OCC)c(OCC)c(OCC)c2)CC1 (stereo unspecified)	29*	6	0	3	-1	169*	128*
c1ccc(COn2c(-c3ccccc3)nc3c2CCc2nonc2-3)cc1	53*	-6	0	-7	-1	107*	93*
CNC(=O)CCc1[nH]c2ccccc2c1Sc1ccccc1	0	5	4	-8	2	·	·
N=c1c(S(=O)(=O)c2ccccc2)cc2c(=O)n3ccccc3nc2n1Cc1ccco1	64*	-10	19	1	-378	134*	97*
Cc1noc(/C=C/N(C)C)c1S(=O)(=O)N1CCCC(C(=O)N2CCCCC2)C1 (stereo unspecified)	-2	-9	25	-6	3	·	·
Cn1cccc2[nH]c(=O)nc1-2	37*	0	9	5	0	78*	54*
